Measured values taken from PubChem BioAssay (EPA / NIEHS).
Activity calls are given as the source filed them. Rule for the calls: active = hit-call score of the fitted dose curve at least 0.9, where 1 is the maximum; inactive = score below 0.9.

Legend:
[1] = ATG_CRE_CIS: Attagene CIS-FACTORIAL HepG2 Assay for human cAMP Responsive Element (CRE) binding protein 3 (AID 2282926); conditions: HepG2 CRE cis-reporter, Attagene multiplexed mRNA; actives raise or lower the signal
In short: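 Transfected HepG2 were treated for 24 hours, then RNA was extracted and reporter cDNA amplified with sequence-specific primers. Labelled fragments were separated by capillary electrophoresis, and the CRE signal was fitted bidirectionally with DMSO as baseline.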

[2] = target: CCAAT/enhancer-binding protein beta (Homo sapiens) (UniProt P17676); test: ATG_C_EBP_CIS: Attagene CIS-FACTORIAL HepG2 Assay for human CCAAT/Enhancer Binding Protein (C/EBP) beta (AID 2282927); conditions: HepG2 Attagene cis-factorial transcription factor reporter; actives raise or lower the signal
In short: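 Endogenous C/EBPb-driven reporter transcripts measured in transfected human HepG2 cells at 24 h via RT-PCR and capillary electrophoresis of labelled fragments. Activity fitted in both directions relative to DMSO baseline.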

[3] = ATG_CMV_CIS: Attagene CIS-FACTORIAL HepG2 Assay for human CMV (Internal Marker) (AID 2282928); conditions: HepG2 CMV promoter reporter, transcription factor profiling; actives raise or lower the signal;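 note: endpoint acts as a background internal control marker rather than a target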
In short: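 CMV internal-marker background readout in transiently transfected HepG2 cells bearing cis-regulated reporter units. Reporter mRNA is measured 24 h after dosing by RT-PCR and capillary electrophoresis, with bidirectional fitting against DMSO.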

[4] = ATG_DR4_LXR_CIS: Attagene CIS-FACTORIAL HepG2 Assay for human Liver X Receptor (LXR), DR4 submotif (AID 2282929); conditions: HepG2 Attagene DR4 cis-reporter, mRNA transcription; actives raise or lower the signal
In short: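 After transient transfection with multiplexed cis-promoter reporter units, HepG2 cells received test chemicals for 24 h. Reporter mRNA induction, detected by fluorescence after RT-PCR and capillary electrophoresis, was scored relative to DMSO.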

[5] = target: Aryl hydrocarbon receptor (Homo sapiens) (UniProt P35869); test: ATG_Ahr_CIS: Attagene CIS-FACTORIAL HepG2 Assay for human Aryl Hydrocarbon Receptor (Ahr) (AID 2282930); conditions: HepG2 AhR cis-factorial reporter transcription; actives raise or lower the signal
In short: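 Reporter mRNA levels, quantified by RT-PCR and fluorescent capillary electrophoresis, reflect endogenous AhR transcriptional activity in HepG2 cells carrying transfected cis-promoter reporter constructs. Readout at 24 h post-dose; gain or loss fitted against DMSO baseline.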

[6] = ATG_AP_1_CIS: Attagene CIS-FACTORIAL HepG2 Assay for human Activator Protein 1 (AP-1) (AID 2282931); conditions: HepG2 Attagene cis-factorial AP-1 reporter mRNA; actives raise or lower the signal
In short: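 After 24 h incubation with test chemical, RNA from transfected HepG2 cells was reverse-transcribed, amplified, fluorescently labelled and digested before capillary electrophoresis. Reporters were driven by cis-regulatory promoters; activity fitted bidirectionally versus DMSO.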

[7] = ATG_AP_2_CIS: Attagene CIS-FACTORIAL HepG2 Assay for human Activator Protein 2 (AP-2) (AID 2282932); conditions: HepG2 AP-2 cis-reporter, Attagene transcription factor profiling; actives raise or lower the signal
In short: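 HepG2, transient MRTU transfection, cis-regulated reporters; 24 h compound exposure; RNA isolated, RT-PCR, 6-FAM labelling, HpaI digest, CE fluorescence. DMSO = negative control/baseline, bidirectional fit.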

[8] = target: Retinoic acid receptor alpha (Homo sapiens) (UniProt P10276); test: ATG_DR5_RAR_CIS: Attagene CIS-FACTORIAL HepG2 Assay for human Retinoic Acid Receptor Alpha (RARE), DR5 submotif (AID 2282934); conditions: HepG2 Attagene cis-factorial RARE DR5 reporter, mRNA; actives raise or lower the signal
In short: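 Reporter transcripts from a DR5-regulated unit, measured via RT-PCR plus capillary electrophoresis, reflect endogenous RAR activity in transiently transfected human HepG2 liver cells. Exposure lasted 24 h; gain or loss of signal scored against DMSO.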

[9] = ATG_E_Box_CIS: Attagene CIS-FACTORIAL HepG2 Assay for human Enhancer Box (E-box) (AID 2282936); conditions: HepG2 E-box cis-reporter transcription, actives raise or lower the signal
In short: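 Cells: HepG2 (human liver), transient MRTU transfection. Exposure 24 h. RNA → oligo(dT) RT → PCR → 6-FAM label → HpaI → CE. Activity fitted both directions relative to DMSO.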

[10] = ATG_M_61_CIS: Attagene CIS-FACTORIAL HepG2 Assay for M61 Transcription Factor (Internal Marker) (AID 2282937); conditions: HepG2 Attagene CIS-FACTORIAL M61 internal marker reporter; actives raise or lower the signal
In short: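 Using transiently transfected HepG2 liver cells, reporter transcript levels were assessed 24 h post-dosing by RT-PCR and capillary electrophoresis. Changes in either direction were fitted relative to DMSO controls.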

[11] = ATG_EGR_CIS: Attagene CIS-FACTORIAL HepG2 Assay for human Early Growth Response 1 (EGR1) (AID 2282938); conditions: HepG2 Attagene CIS-FACTORIAL EGR reporter mRNA; actives raise or lower the signal
In short: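 Fluorescent capillary-electrophoresis signal of reporter cDNA fragments serves as read-out. HepG2 cells bear transiently transfected cis-promoter reporter units and are exposed 24 h; gain- or loss-of-signal is fitted against DMSO.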

[12] = ATG_M_19_CIS: Attagene CIS-FACTORIAL HepG2 Assay for M19 Transcription Factor (Internal Marker) (AID 2282939); conditions: HepG2 Attagene CIS-FACTORIAL M19 internal marker reporter; actives raise or lower the signal
In short: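 HepG2, MRTU transient transfection, 24 h dosing. Total RNA → RT-PCR → 6-FAM primer extension → HpaI digest → CE fluorescence. Bidirectional curve fit, DMSO negative control.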

[13] = ATG_Ets_CIS: Attagene CIS-FACTORIAL HepG2 Assay for human Erythroblast Transformation Specific (ETS) (AID 2282941); conditions: HepG2 ETS cis-reporter transcription, actives raise or lower the signal
In short: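 HepG2 cells transfected with multiple cis-regulated reporter units measuring endogenous ETS-driven transcription, 24 h after dosing. Reporter mRNA quantified by RT-PCR with capillary electrophoresis; bidirectional fit relative to DMSO.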

[14] = target: Hepatocyte nuclear factor 3-beta (Homo sapiens) (UniProt Q9Y261); test: ATG_FoxA2_CIS: Attagene CIS-FACTORIAL HepG2 Assay for human Forkhead box A2 (FOXA2) (AID 2282942); conditions: HepG2 cis-reporter transcription factor activity, 24 h; actives raise or lower the signal
In short: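 Fluorescence signal of reporter cDNA fragments, separated by capillary electrophoresis, reflects endogenous transcription factor activity in transfected HepG2 after 24 h. Both increases and decreases fitted against DMSO.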

[15] = ATG_FoxO_CIS: Attagene CIS-FACTORIAL HepG2 Assay for human Forkhead box O (FoxO) (AID 2282943); conditions: HepG2 Attagene cis-reporter, FoxO element, mRNA; actives raise or lower the signal
In short: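 Endogenous transcription factor activity read from multiplexed cis-promoter reporter transcripts in transiently transfected HepG2, 24 h after dosing. Reporter RNA measured via RT-PCR plus capillary electrophoresis of FAM-labeled products; gain or loss relative to DMSO.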

[16] = ATG_GATA_CIS: Attagene CIS-FACTORIAL HepG2 Assay for human GATA Binding Protein (AID 2282944); conditions: HepG2 GATA cis-element reporter, Attagene multiplex mRNA; actives raise or lower the signal
In short: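 Cells: HepG2, transiently transfected with cis-regulated reporter transcription units. Exposure: 24 h. Detection: RT-PCR plus capillary electrophoresis of FAM-labeled fragments. Analysis: bidirectional, DMSO as baseline.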

[17] = ATG_GLI_CIS: Attagene CIS-FACTORIAL HepG2 Assay for human Zinc Finger Protein GLI1 (AID 2282945); conditions: HepG2, Attagene cis-factorial reporter mRNA, GLI element; actives raise or lower the signal
In short: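 Bidirectional curve fits relative to DMSO, using reporter mRNA levels from RT-PCR plus capillary electrophoresis. Cells were HepG2 transiently carrying cis-regulated reporter constructs, harvested 24 h after dosing.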

[18] = ATG_BRE_CIS: Attagene CIS-FACTORIAL HepG2 Assay for human Bone Morphogenetic Protein (BMP) Response Element (BRE) (AID 2282933); conditions: HepG2 BMP response element reporter, Attagene transcription factor profiling; actives raise or lower the signal
In short: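 Fluorescence-labelled reporter cDNA fragments, separated by capillary electrophoresis, gave the signal for this component of a 52-readout multiplex. HepG2 cells were transfected, exposed to chemicals for 24 h, and compared with DMSO using bidirectional fitting.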

[19] = target: Transcription factor E2F1 (Homo sapiens) (UniProt Q01094); test: ATG_E2F_CIS: Attagene CIS-FACTORIAL HepG2 Assay for human E2F Transcription Factor 1 (AID 2282935); conditions: HepG2 Attagene cis-reporter, E2F reporter RNA transcripts; actives raise or lower the signal
In short: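 Cis-element reporter mRNA induction in transiently transfected HepG2, 24 h exposure. Activity fitted in both directions relative to DMSO negative control.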

[20] = ATG_ERE_CIS: Attagene CIS-FACTORIAL HepG2 Assay for Estrogen Response Element (ERE) (AID 2282940); conditions: HepG2 ERE cis-reporter, Attagene RNA transcript; actives raise or lower the signal
In short: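 After a 24 h chemical treatment, RNA from reporter-transfected HepG2 cells is reverse-transcribed, PCR-amplified and fluorescently labelled. Fragments separated by capillary electrophoresis give reporter signal; DMSO serves as negative control.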

Measured: AC50

CCAAT/enhancer-binding protein beta (Homo sapiens), sequence (P17676 whole entry, looked up, the tested form may be a part): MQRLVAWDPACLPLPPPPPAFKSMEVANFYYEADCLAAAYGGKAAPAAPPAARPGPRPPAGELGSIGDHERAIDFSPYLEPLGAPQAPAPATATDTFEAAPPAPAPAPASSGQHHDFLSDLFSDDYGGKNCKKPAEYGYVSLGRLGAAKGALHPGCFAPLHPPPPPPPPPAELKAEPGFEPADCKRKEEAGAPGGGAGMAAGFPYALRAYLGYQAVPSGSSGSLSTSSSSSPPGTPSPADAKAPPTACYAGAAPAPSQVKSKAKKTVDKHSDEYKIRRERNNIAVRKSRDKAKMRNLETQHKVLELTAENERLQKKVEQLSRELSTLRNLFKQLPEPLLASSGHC
Retinoic acid receptor alpha (Homo sapiens), sequence (P10276 whole entry, looked up): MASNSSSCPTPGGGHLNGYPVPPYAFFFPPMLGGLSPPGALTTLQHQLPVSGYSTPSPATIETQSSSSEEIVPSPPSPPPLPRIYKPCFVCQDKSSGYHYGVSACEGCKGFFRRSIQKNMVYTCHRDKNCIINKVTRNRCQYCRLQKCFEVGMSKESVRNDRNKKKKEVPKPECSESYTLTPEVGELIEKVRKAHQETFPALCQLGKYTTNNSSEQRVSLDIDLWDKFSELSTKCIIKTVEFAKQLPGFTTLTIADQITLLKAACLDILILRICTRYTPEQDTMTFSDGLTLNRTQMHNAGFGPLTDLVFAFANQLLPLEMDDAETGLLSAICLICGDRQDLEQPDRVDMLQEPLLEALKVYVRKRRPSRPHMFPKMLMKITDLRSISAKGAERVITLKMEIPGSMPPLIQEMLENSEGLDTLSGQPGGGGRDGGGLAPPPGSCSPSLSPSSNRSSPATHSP
Aryl hydrocarbon receptor (Homo sapiens), sequence (P35869 whole entry, looked up): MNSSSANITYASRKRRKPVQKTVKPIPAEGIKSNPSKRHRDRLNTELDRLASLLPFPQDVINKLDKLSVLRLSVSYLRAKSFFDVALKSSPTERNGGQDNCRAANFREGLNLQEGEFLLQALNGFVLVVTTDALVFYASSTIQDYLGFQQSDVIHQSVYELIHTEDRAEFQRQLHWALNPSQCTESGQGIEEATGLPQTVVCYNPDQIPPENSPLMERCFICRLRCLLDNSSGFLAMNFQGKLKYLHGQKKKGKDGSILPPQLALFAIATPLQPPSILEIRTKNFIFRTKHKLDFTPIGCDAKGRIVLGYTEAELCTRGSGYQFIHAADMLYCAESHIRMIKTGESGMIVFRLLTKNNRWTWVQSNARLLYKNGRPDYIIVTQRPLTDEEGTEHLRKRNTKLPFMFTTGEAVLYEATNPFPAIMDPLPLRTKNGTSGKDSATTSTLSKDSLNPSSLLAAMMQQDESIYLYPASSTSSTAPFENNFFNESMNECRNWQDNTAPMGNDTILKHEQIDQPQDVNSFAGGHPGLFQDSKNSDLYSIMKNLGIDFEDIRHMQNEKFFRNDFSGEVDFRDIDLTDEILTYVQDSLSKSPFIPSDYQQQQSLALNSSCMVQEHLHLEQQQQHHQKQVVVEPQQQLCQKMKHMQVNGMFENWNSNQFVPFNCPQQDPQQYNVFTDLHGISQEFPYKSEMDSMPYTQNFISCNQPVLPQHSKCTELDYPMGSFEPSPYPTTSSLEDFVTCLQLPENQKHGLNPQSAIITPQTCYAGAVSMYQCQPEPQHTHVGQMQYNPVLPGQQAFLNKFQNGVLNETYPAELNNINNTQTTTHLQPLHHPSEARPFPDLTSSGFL
Transcription factor E2F1 (Homo sapiens), sequence (Q01094 whole entry, looked up): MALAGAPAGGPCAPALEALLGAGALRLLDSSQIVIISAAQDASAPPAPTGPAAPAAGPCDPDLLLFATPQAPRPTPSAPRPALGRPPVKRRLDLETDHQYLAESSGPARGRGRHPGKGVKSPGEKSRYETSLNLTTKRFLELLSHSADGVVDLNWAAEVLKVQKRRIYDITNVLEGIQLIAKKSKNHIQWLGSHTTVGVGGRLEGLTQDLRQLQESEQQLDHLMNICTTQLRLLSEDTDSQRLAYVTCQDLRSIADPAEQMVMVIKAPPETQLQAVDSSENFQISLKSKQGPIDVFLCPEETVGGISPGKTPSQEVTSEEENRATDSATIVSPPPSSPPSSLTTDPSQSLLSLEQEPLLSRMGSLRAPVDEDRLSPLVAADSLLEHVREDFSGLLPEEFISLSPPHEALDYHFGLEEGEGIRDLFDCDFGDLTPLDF
Hepatocyte nuclear factor 3-beta (Homo sapiens), sequence (Q9Y261 whole entry, looked up, the tested form may be a part): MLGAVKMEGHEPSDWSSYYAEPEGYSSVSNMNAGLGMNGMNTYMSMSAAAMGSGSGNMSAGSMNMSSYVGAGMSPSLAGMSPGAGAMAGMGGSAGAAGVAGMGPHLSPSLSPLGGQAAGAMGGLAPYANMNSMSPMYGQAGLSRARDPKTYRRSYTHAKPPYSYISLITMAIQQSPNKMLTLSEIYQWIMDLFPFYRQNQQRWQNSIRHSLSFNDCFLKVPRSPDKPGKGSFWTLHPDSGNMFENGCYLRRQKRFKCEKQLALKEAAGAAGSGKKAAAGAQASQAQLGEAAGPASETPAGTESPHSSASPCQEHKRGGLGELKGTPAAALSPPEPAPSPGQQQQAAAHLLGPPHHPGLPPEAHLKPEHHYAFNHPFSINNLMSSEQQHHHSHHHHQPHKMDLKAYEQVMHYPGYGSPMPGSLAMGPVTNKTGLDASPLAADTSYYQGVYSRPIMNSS

COC(=O)c1ccc([N+](=O)[O-])cc1
inactive: [1] | [2] | [3] | [4] | [5] | [6] | [7] | [8] | [9] | [10] | [11] | [12] | [13] | [14] | [15] | [16] | [17]

CN(C)CCOc1ccc(/C(=C(/CCCl)c2ccccc2)c2ccccc2)cc1
active: [4] 1.99 µM
inactive: [1] | [2] | [3] | [5] | [7] | [18] | [8] | [19] | [9] | [10] | [11] | [12] | [13] | [14] | [15] | [16] | [17]

O=C(O)COCC(=O)O
inactive: [1] | [2] | [3] | [4] | [5] | [7] | [18] | [8] | [19] | [9] | [11] | [12] | [13] | [14] | [15] | [16] | [17]

C[Si]1(C)O[Si](C)(C)O[Si](C)(C)O1
inactive: [1] | [2] | [3] | [4] | [5] | [7] | [18] | [8] | [9] | [10] | [11] | [12] | [13] | [14] | [15] | [16] | [17]

Oc1ccc2cc(SSc3ccc4cc(O)ccc4c3)ccc2c1
active: [1] 62 µM | [2] 131 µM | [3] 26 µM | [11] 27.7 µM
inactive: [4] | [5] | [7] | [8] | [19] | [9] | [10] | [13] | [14] | [15] | [16] | [17]

CC1(C)CCC[C@]2(C)[C@H]3CCO[C@]3(C)CC[C@@H]12
inactive: [1] | [2] | [3] | [4] | [5] | [7] | [18] | [8] | [19] | [10] | [11] | [12] | [13] | [15] | [16] | [17]

Cc1cc(CCC(=O)OCCOCCOCCOC(=O)CCc2cc(C)c(O)c(C(C)(C)C)c2)cc(C(C)(C)C)c1O
inactive: [1] | [2] | [3] | [4] | [5] | [7] | [8] | [19] | [9] | [10] | [11] | [12] | [13] | [14] | [15] | [16] | [17]

CCOC(=O)CCc1ccccc1
inactive: [1] | [2] | [3] | [4] | [5] | [7] | [18] | [8] | [19] | [9] | [10] | [11] | [12] | [13] | [14] | [15] | [16] | [17]

CCC(C)=O
inactive: [1] | [2] | [3] | [4] | [5] | [6] | [7] | [8] | [19] | [10] | [12] | [13] | [14] | [15] | [16] | [17]

Clc1ccc(C(c2ccccc2Cl)C(Cl)Cl)cc1 (stereo unspecified)
inactive: [1] | [2] | [7] | [18] | [8] | [19] | [9] | [10] | [11] | [13] | [14] | [16]
active: [3] 100 µM | [4] 25.2 µM | [5] 65.6 µM | [12] 100 µM | [17] 53.7 µM

C[C@@H]1CCN(C(=O)[C@H](CCCN=C(N)N)NS(=O)(=O)c2cccc3c2NC[C@H](C)C3)[C@@H](C(=O)O)C1
inactive: [1] | [2] | [3] | [4] | [5] | [7] | [18] | [8] | [19] | [9] | [10] | [11] | [12] | [20] | [13] | [14] | [16] | [17]

C/C=C(\C)C(=O)OCCc1ccccc1
inactive: [1] | [2] | [3] | [4] | [5] | [7] | [18] | [8] | [9] | [10] | [11] | [12] | [13] | [14] | [15] | [16] | [17]

O=c1[nH]c(=O)c2cn[nH]c2[nH]1
inactive: [1] | [2] | [3] | [4] | [5] | [7] | [18] | [8] | [19] | [9] | [10] | [11] | [13] | [14] | [15] | [16] | [17]
